Assay [1] in a line: A CellTox Green Cytotoxicity Assay to monitor cytotoxicity in HEK293 cells - 32 hour (AID 1224881). Further: nearly all actives have a fitted effect of over 40% in size. Further: potency means the concentration at half of the fitted maximal effect. The method in brief: (§1)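 Dead-cell fluorescence measured kinetically: asymmetric cyanine dye, HEK293, 600 cells/well, 5 h settle, 23 nL cpd/DMSO, 37 C, reads 0–40 h every 8 h.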
Assay [2] in a line: A CellTox Green Cytotoxicity Assay to monitor cytotoxicity in HepG2 cells - 0 hour (AID 1224882). Further: nearly all actives have a fitted effect of over 35% in size. The method in brief: (§2)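 First, HepG2 cells (600/well) mixed with reagent were plated; second, after 5 h at 37 C they received compounds via pintool; third, fluorescence was measured at 0 h through 40 h at 8 h intervals.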
Assay [3] can be described thus: A CellTox Green Cytotoxicity Assay to monitor cytotoxicity in HepG2 cells - 32 hour (AID 1224883). Further: nearly all actives have a fitted effect of over 50% in size. Further: potency means the concentration at half of the fitted maximal effect. In outline: as §2
A short description of assay [4]: A CellTox Green Cytotoxicity Assay to monitor cytotoxicity in HEK293 cells - 8 hour (AID 1224884). Further: nearly all actives have a fitted effect of over 35% in size. Further: potency means the concentration at half of the fitted maximal effect. In outline: as §1
A short description of assay [5]: qHTS RealTime-Glo MT Cell Viability Assay in HepG2 cells - 16 hour (AID 1224885). Further: nearly all actives have a fitted effect of over 50% in size. Further: potency means the concentration at half of the fitted maximal effect. In outline:
(§3)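 HepG2 suspension premixed with RealTime-Glo reagents is plated at 600 cells per well and left 5 h at 37 C/5% CO2. Compounds in DMSO then go in, and bioluminescence reflecting viable cell number is recorded over 40 h.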

Assay [6] in a line: qHTS RealTime-Glo MT Cell Viability Assay in HEK293 cells - 24 hour (AID 1224886). Further: top concentration of the series differs between compounds; nearly all actives have a fitted effect of over 50% in size. The method in brief:
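Reads taken at 0, 8, 16, 24, 32 and 40 h from the same wells. HEK293 cells (600/well) carried RealTime-Glo reagents from seeding, with compound added after a 5 h settle at 37 C.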

The nature of assay [7]: qHTS RealTime-Glo MT Cell Viability Assay in HEK293 cells - 8 hour (AID 1224887). Further: nearly all actives have a fitted effect of over 50% in size. Further: potency means the concentration at half of the fitted maximal effect. In outline: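 600 HEK293 cells per well, dispensed already mixed with RealTime-Glo MT reagents. Compound dosing came 5 h later. The same wells were read for luminescence at 0, 8, 16, 24, 32 and 40 h of exposure at 37 C.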
Assay [8] is described as follows: A CellTox Green Cytotoxicity Assay to monitor cytotoxicity in HEK293 cells - 16 hour (AID 1224888). Further: nearly all actives have a fitted effect of over 35% in size. Further: potency means the concentration at half of the fitted maximal effect. The method in brief:
as §1

Assay [9] can be described thus: qHTS RealTime-Glo MT Cell Viability Assay in HepG2 cells - 0 hour (AID 1224889). Further: nearly all actives have a fitted effect of over 50% in size. The method in brief: as §3
Assay [10] can be described thus: A CellTox Green Cytotoxicity Assay to monitor cytotoxicity in HepG2 cells - 8 hour (AID 1224890). Further: nearly all actives have a fitted effect of over 45% in size. Further: potency means the concentration at half of the fitted maximal effect. In outline:
as §2

Assay [11] can be described thus: qHTS assay to identify small molecule antagonists of the estrogen receptor alpha (ER-alpha) signaling pathway using the BG1 cell line in the presence of 0.1 nM 17-beta-estradiol - cell viability counter screen (AID 1259241). Further: nearly all actives have a fitted effect of over 40% in size. In outline: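 Following 5 days in phenol red-free medium with charcoal-stripped serum, VM7Luc4E2 cells received test compounds alongside 0.1 nM 17beta-estradiol (final) at 37C for 22 hr. Live cells were then quantified via protease-substrate fluorescence.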

Assay [12] in a line: qHTS assay to identify small molecule antagonists of the androgen receptor (AR) signaling pathway using the MDA cell line in the presence of 0.5 nM R1881 - cell viability counter screen (AID 1259242). Further: nearly all actives have a fitted effect of over 45% in size. The method in brief:
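qHTS format. MDA-kb2 (MMTV-luc, AR/GR responsive) + cpd + 0.5 nM R1881 final, 16 hr 37C/0% CO2 → CellTiter-Fluor 30 min → fluorescence intensity.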

For assay [13], the target named is Estrogen receptor (Homo sapiens) (UniProt P03372). As to the kind of experiment: qHTS assay to identify small molecule antagonists of the estrogen receptor alpha (ER-alpha) signaling pathway using the BG1 cell line in the presence of 0.1 nM 17-beta-estradiol (AID 1259244). Further: nearly all actives have a fitted effect of over 50% in size. The method in brief:
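Reporter is a stably transfected luciferase under four estrogen responsive elements in VM7Luc4E2 cells expressing native full-length ER-alpha; inhibition of 0.1 nM (final) 17beta-estradiol-driven signal over 22 h is read by luminescence.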

A short description of assay [14]: qHTS assay to identify small molecule HDAC inhibitors (AID 1259364).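 Further: wild-type HCT-116 cells with endogenous class I/II HDAC activity; top concentration of the series differs between compounds; nearly all actives have a fitted effect of over 45% in size.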 In outline:
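Quantitative high-throughput format: overnight-seeded HCT-116 cells got compounds for 2 hr at 37C; HDAC-Glo I/II reagent added, 30 min RT, luminescence measured.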

The nature of assay [15]: qHTS assay to identify small molecule agonists of the sonic hedgehog signaling (Shh) pathway - cell viability counter screen (AID 1259366). Further: nearly all actives have a fitted effect of over 50% in size. Further: potency means the concentration at half of the fitted maximal effect. The method in brief: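 Compounds in DMSO were pin-transferred onto 3T3 Gli1-Luc cells that had settled 4hr; plates then stood 24hr at 37C and 5% CO2. One hour before the end, CellTiter-Fluor was added and fluorescence recorded.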
Assay [16] in a line: qHTS assay to identify small molecule antagonists of the sonic hedgehog signaling (Shh) pathway - cell viability counter screen (AID 1259367). Further: nearly all actives have a fitted effect of over 55% in size. In outline: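 CellTiter-Fluor signal in conditioned medium-stimulated 3T3 Gli1-Luc cells, 23 hr compound exposure, 37C.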
Assay [17] is described as follows: qHTS assay to identify small molecule agonists of the sonic hedgehog signaling (Shh) pathway (AID 1259368; calls by dose curve;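 further: NIH/3T3-derived 3T3Gli1-Luc cells carrying a stable Gli1-driven firefly luciferase reporter; series mostly up to about 92 µM; nearly all actives have a fitted effect of over 15% in size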). In outline:
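Quantitative high-throughput format using a Gli1-driven firefly luciferase reporter line derived from NIH/3T3 cells. After a 24 hr compound treatment at 37 C and 5% CO2, luminescence reported Gli1 response element activity.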

The nature of assay [18]: qHTS assay to identify small molecule HDAC inhibitors - cell viability counter screen (AID 1259365). Further: nearly all actives have a fitted effect of over 50% in size. Further: potency means the concentration at half of the fitted maximal effect. In outline:
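HCT-116 wild-type, overnight attachment; 2hr drug exposure, 37C; CellTiter-Glo luminescent ATP readout after 30min RT.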

Assay [19] in a line: qHTS assay to identify small molecule phospholipidosis (PLD) inducers (AID 1259344; active means well fitted curve in the direction sought with a large enough effect; an effect the other way counts as inactive or inconclusive). In outline: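 Accumulated phospholipid, stained red by LipidTOX during 24 h compound treatment of HepG2 cells at 37 C, is quantified from images as pit number and intensity, normalised per cell using Hoechst-stained nuclei.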

Several values for one entry are separate records, joined by “and”; a condition that tells them apart may be missing. Equal values may be shown once. Inconclusive results are not listed. Some structures have more than one record in an assay (separate samples or runs), and their calls can disagree. Activity calls are given as the source filed them. Unless noted, the call rests on the fitted dose curve; in most records, active means well fitted curve in the direction sought with a large enough effect in the repeat runs; inconclusive means weak or mixed curves; inactive means no such curve, though single readings can be large; an effect the other way counts as inactive or inconclusive.

Sequence of Estrogen receptor (Homo sapiens) (P03372 whole entry, looked up): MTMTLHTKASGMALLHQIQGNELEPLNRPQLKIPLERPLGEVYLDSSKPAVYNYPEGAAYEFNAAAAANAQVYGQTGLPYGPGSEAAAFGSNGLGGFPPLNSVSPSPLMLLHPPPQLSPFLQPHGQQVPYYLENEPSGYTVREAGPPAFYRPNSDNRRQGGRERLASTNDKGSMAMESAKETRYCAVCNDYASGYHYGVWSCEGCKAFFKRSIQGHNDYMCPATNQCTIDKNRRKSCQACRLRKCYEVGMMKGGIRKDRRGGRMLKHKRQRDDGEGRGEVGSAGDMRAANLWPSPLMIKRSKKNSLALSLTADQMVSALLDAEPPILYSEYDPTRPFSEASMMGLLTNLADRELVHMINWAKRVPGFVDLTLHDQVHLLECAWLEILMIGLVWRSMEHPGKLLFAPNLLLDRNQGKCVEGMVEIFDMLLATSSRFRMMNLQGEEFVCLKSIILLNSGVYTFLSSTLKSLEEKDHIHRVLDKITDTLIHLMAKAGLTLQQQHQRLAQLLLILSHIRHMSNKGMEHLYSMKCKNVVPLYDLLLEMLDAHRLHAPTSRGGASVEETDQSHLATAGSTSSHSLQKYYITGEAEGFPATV

As to `C=CC(=O)NC(C)(C)CC(C)=O`, the Potency result in [1], in [2], in [3], in assay [4], in [5] and in assay [6] was “inactive” each time. For the same compound, the Potency result in assay [7], in assay [8], in assay [10], in assay [11], in assay [12] and in assay [13] was “inactive” throughout. For the same compound, the Potency entry in assay [14], in [15], in assay [16] and in [17] was “inactive” in each case. Also, the compound was called inactive in assay [9].

Consider `Cc1nc(N(C)C)nc(OC(=O)N(C)C)c1C`, for which the Potency result in assay [1], in [2], in assay [3], in assay [4], in assay [5] and in assay [6] was “inactive” each time. Besides, the Potency result in assay [7], in assay [8], in [10], in assay [11], in [12] and in assay [13] was “inactive” throughout. Further, the Potency entry in assay [14], in [18], in [15], in [16] and in assay [17] was “inactive” in each case. In [9], the compound was classed as inactive.

Turning to `Cc1nnc(-c2ccccc2)c(=O)n1N`, the Potency entry in assay [1], in assay [2], in [3], in [4], in [5] and in assay [6] was “inactive” in each case. Further, the Potency result in assay [7], in assay [8], in assay [10], in [11], in [12] and in assay [13] was “inactive” in each case. Further, the Potency entry in assay [14], in assay [18], in [15], in [16] and in [17] was “inactive” each time. For the same compound, the compound was classed as inactive in assay [9].

Take `CC(C)(C)CC(C)(C)c1ccc(O)cc1`: the Potency in assay [1] was 12.3 µM (active) and 19 µM (active); in assay [3], 27.5 µM (active) and 15.1 µM (active); in assay [4], 15.5 µM (active) and 12 µM (active); in assay [5], 34.7 µM (active); in assay [7] it was 34.7 µM (active); in [8], 21.9 µM (active) and 21.3 µM (active). Besides, the Potency in [10] was 17.4 µM (active) and 10.7 µM (active); in assay [18], 61.1 µM (active) and inactive; in assay [15], 48.6 µM (active) and inactive. Besides, the Potency entry in [2], in [6], in assay [11], in assay [12] and in assay [14] was “inactive” in each case. Besides, the compound was classed as inactive in assay [9] and in assay [19].

Take `O=S(=O)(Cl)Cl`: the Potency result in assay [1], in [2], in assay [3], in [4], in [5] and in [6] was “inactive” each time. In addition, the Potency entry in assay [7], in assay [8], in assay [10], in assay [11], in assay [12] and in assay [13] was “inactive” each time. Besides, the Potency entry in assay [14], in [18], in assay [15], in assay [16] and in [17] was “inactive” throughout. Also, the outcome in assay [9] was inactive.

`CCCCC1C(=O)NC(=O)N(C2CCCCC2)C1=O` (stereo not given): the Potency entry in [1], in assay [2], in assay [3], in [4], in assay [5] and in [6] was “inactive” in each case. For the same compound, the Potency result in [7], in assay [8], in assay [10], in assay [11], in assay [12] and in assay [14] was “inactive” in each case. Also, the Potency entry in assay [15], in assay [16] and in [17] was “inactive” throughout. For the same compound, the call in assay [9] and in assay [19] was inactive.

As for `CCCCCl`, the Potency entry in assay [1], in assay [2], in assay [3], in assay [4], in [5] and in [6] was “inactive” each time. Besides, the Potency entry in assay [7], in [8], in [10], in assay [11], in assay [12] and in assay [14] was “inactive” each time. In addition, the Potency entry in assay [18], in assay [15], in assay [16] and in assay [17] was “inactive” each time. The result in assay [9] and in assay [19] was inactive.

As for `CCCBr`, the Potency result in assay [1], in [2], in [3], in assay [4], in assay [5] and in assay [6] was “inactive” in each case. The Potency entry in assay [7], in [8], in [10], in [11], in [12] and in assay [13] was “inactive” each time. Further, the Potency entry in assay [14], in assay [18], in assay [15], in [16] and in assay [17] was “inactive” throughout. For the same compound, the compound was classed as inactive in [9].
